Screening data from PubChem.
Most compounds without a hit are left out; they make up all but 0.86% or so of the library.
CDC25B CDK2 inh – primary biochemical HTRF screen for blockers of M-phase inducer phosphatase 2 binding to CDK2/cyclin A. HTRF CDC25B-CDK2/CyclinA binding, anti-His/anti-Flag; stronger effect = higher value. 0.72% of 94,000 active. z-score (concentration not given with the values). AID 1259370, 2018; in the data active = z-score above about 3.2
TAR Tat displ – TAR RNA-Tat peptide displacers, HIV-1, primary screen, biochemical, FRET, FAM/TAMRA-labeled Tat; HIV-1 TAR RNA, Tat peptide displacement FRET; stronger effect = higher value; z-score (test concentration not listed); 0.6% of 100,000 active; active = z-score of 3 or more in at least 2 runs
* marks the source's active call; other numbers are inactive results; nt = not tested or not shown.

SMILES | CDC25B CDK2 inh | TAR Tat displ
Cc1n[nH]c(C)c1CCc1nc2c3ccccc3nc(NCc3cccnc3)n2n1 | -1.4 | -0.35
O=C1NCCN(C2CCCC2)C1=O | nt | 1.8
COc1cscc1C(=O)Nc1cc(C(F)(F)F)cc(C(F)(F)F)c1 | -0.73 | nt
COc1ccc(C(=O)OCc2cc(=O)n3nc(C4CC4)sc3n2)cc1 | nt | -0.04
Oc1ccc(CN2CCCCC2)c2cccnc12 | 14* | 1.3
CCCCc1nn2c(=O)cc(CSc3n[nH]c(CCC)n3)nc2s1 | nt | 0.6
O=c1cc(CSc2nc3ccccc3s2)[nH]c2nc3ccccc3n12 | -1.3 | 0.83
COc1ccc(N2CSC3=C(C#N)C(c4ccc(O)c(OC)c4)CC(=O)N3C2)cc1 (stereo not given) | 4* | -1.6
CCc1ccc(CN2N=NC3C(=O)N(c4ccc(F)c(F)c4)C(=O)C32)cc1 (stereo not given) | 1 | 1.3
CCn1c(SCC(=O)Nc2nnc(C)s2)nnc1-c1cc2ccccc2o1 | nt | 5.1*
COc1cc(C2CC(=O)N3CN(C4CCCCC4)CSC3=C2C#N)ccc1O (stereo not given) | 3.8* | -0.98
O=c1cc(CSc2ccc(Cl)cc2)[nH]n1-c1ccccc1 | -1.7 | -0.99
CC1CCCC(NC(=O)C2(C)Cn3c(cc4occc43)C(=O)N2C2CCCC2)C1C (stereo not given) | nt | 0.67
CCOc1cc(C2C3=C(CCCC3=O)N(C)C3=C2C(=O)CCC3)cc(Cl)c1O | -0.94 | 0.39
CC1=C(C#N)c2nc(N)c(C#N)c(C)c2/C1=C/c1ccc(-c2ccc(C(=O)O)c(Cl)c2)o1 | 5.1* | nt
O=C(O)c1cc(-c2ccccc2)nc2n[nH]c(-c3ccccc3)c12 | nt | 0.44
Cc1ccc(C2CC(=O)N3CN(Cc4cccnc4)CSC3=C2C#N)cc1 (stereo not given) | 5.2* | 0.43
O=C1c2cc(O)cc(O)c2OC[C@@H]1c1ccc(O)c(O)c1 | nt | 23*
O=C(CSc1n[nH]c(-c2ccco2)n1)c1c[nH]c2ccccc12 | -1.5 | 2.5
CCOc1ccc(-c2cc(C(=O)O)c3cc(Br)ccc3n2)cc1 | -2.4 | 1.9
CCCCNC(=O)c1cc2c(=O)n3ccccc3nc2n1C | nt | 5*
O=C1CC(=O)Nc2cc(S(=O)(=O)Nc3ccc(F)cc3)ccc2N1 | -0.68 | 0.64
CC(=O)Nc1nc2c(s1)Cc1ccccc1-2 | 18* | nt
C=CCN1C(=S)NC2c3cc(Cl)ccc3OC1(C)C2C (stereo not given) | -0.12 | nt
N#CC1=C2SCN(c3ccc(Cl)cc3)CN2C(=O)CC1c1cccs1 (stereo not given) | 6.3* | -0.61
SMILES | CDC25B CDK2 inh | TAR Tat displ
COc1cccc(-c2[nH]nc3nc(-c4ccccc4)cc(C(=O)O)c23)c1 | 1.2 | 0.26
COc1ccc(NC(=O)CN2N=NC3C(=O)N(c4ccc(F)c(Cl)c4)C(=O)C32)cc1 (stereo not given) | nt | 0.74
Cc1ccc(C)c(S(=O)(=O)Nc2ccc3oc(C)c(C(=O)O)c3c2)c1 | 0.27 | 14*
Fc1ccccc1Cn1cc2c(-c3ccccc3)nnc-2c2cc3c(cc21)OCO3 | -1.7 | 1.8
FC(F)(F)C(=C(SSCc1ccccc1)C(F)(F)C(F)(F)F)C(F)(F)F | 4.3* | nt
Cc1ccc(NC(=O)CC2S/C(=N\N=C\c3cccc(O)c3)NC2=O)cc1Cl (stereo not given) | -3.5 | nt
Cc1ccc(SCC(=O)OCc2cc(=O)n3nc(-c4cccs4)sc3n2)cc1 | nt | 0.74
CCN1CCN(C(=O)C23CCC(C)(C(=O)C2)C3(C)C)CC1 (stereo not given) | -1.1 | nt
O=C1CCCc2cc(S(=O)(=O)N3CCCC3)ccc2N1 | nt | 0.7
CC1CCC(NC(=O)C2(C)Cn3c(nc4ccccc43)C(=O)N2CCN(C)C)CC1 (stereo not given) | nt | 1.2
CC(C)OC(=O)Cn1c2ccc(Cl)cc2c2nc3ccccc3nc21 | -1.4 | 2.6
COc1ccc(NC(=O)c2sc(=S)n3c2[nH]c(=O)c2sccc23)cc1OC | nt | 9.2*
Cc1c(C(=O)O)sc2ncnc(NCc3cccs3)c12 | nt | 9.8*
CCCCN1C(=O)C(O)(CC(=O)c2ccc(C(C)C)cc2)c2ccccc21 (stereo not given) | -0.27 | -0.21
COc1ccc(N2CSC3=C(C#N)C(c4cccc(OC)c4OC)CC(=O)N3C2)cc1 (stereo not given) | 4* | -5.7
Cn1c(=O)c2cc(C(=O)NC3CCCC3)sc2c2ccccc21 | 3* | -0.7
O=C1c2ccccc2C(Nc2cccnc2)N1c1ccccn1 (stereo not given) | 9.9* | -0.14
CCN(CC)c1ccc(Nc2nc(-c3sc(NC(C)=O)nc3C)cs2)cc1 | -0.29 | 0.82
COCCNc1ncnc2sc(C(=O)O)c(C)c12 | nt | 2.5
Cc1ccc(Nc2c(-c3ccc4c(c3)OCC(=O)N4)c(=O)c2=O)c(Br)c1 | nt | 0
CCOc1c(C(=O)OC)sc2ccc(N)cc12 | 7.7* | -1.9
Nc1ncccc1NC(=O)CCC(=O)O | 14* | 0.11
CC1CCN(c2cc(NCCCC(=O)O)c3c4c(onc24)-c2ccccc2C3=O)CC1 | 1.2 | -4.3
C=CCN(CC=C)S(=O)(=O)c1ccc(C(=O)Nc2nc3ccc(S(N)(=O)=O)cc3s2)cc1 | -2.7 | nt
NC(N)=NS(=O)(=O)c1ccc(N/C=C\C(=O)c2ccc(F)cc2)cc1 | -1.6 | nt
SMILES | CDC25B CDK2 inh | TAR Tat displ
Cc1occc1-c1nnc(SCC(=O)Nc2ccc(Cl)cc2)o1 | 10* | 3.8
CC(C)c1ccc2c(c1)[C@@H]1C=CC[C@@H]1[C@H](c1ccc(C(=O)O)cc1)N2 | -0.29 | nt
Cc1ccccc1N1C(N)=NC(N)=NC1(C)C | -0.13 | nt
COc1cccc(CNc2nc3c(S(=O)(=O)c4cccc(Cl)c4)nnn3c3ccsc23)c1 | nt | 0.37
COc1ccc2c(c1)OCC(Cc1ccc(OC)c(OC(C)=O)c1)C2=O (stereo not given) | nt | 1.1
O=C(COC(=O)c1cccs1)c1ccc(Cl)cc1 | 17* | nt
COCCCNC(=O)NC(C)c1c(-n2cccc2)sc2c1CCCC2 (stereo not given) | -1.4 | 2
CCOc1ccc(Nc2ncnc3sc(C(=O)O)c(C)c23)cc1 | nt | 4.7*
CC1(C)CC(=O)C2=C(C1)Nc1ccccc1NC2c1ccccc1F (stereo not given) | -1 | -14
O=C1c2ccccc2-c2onc3c(N4CCN(CCO)CC4)cc(N4CCCCC4)c1c23 | 0.03 | -1.8
CCN(CCN(C)C)C(=O)c1noc2c1COc1ccccc1-2 | 0.11 | 0.92
O=C1c2ccccc2C(=O)c2c(NCCc3ccc(O)cc3)ccc(NCCc3ccc(O)cc3)c21 | 2.7 | nt
O=C1C(c2ccccc2)=C(Nc2ccc(F)cc2)c2ccccc21 | -1 | 0.45
Cc1ccc2c(c1)-c1c(cnn1CC(=O)NC(C)c1ccc3c(c1)OCCO3)CO2 (stereo not given) | -0.61 | 0.39
O=C(O)c1ccc2c(c1)C1C=CCC1C(c1ccc(F)cc1)N2 (stereo not given) | 0.41 | 10*
